Test results taken from PubChem BioAssay (EPA / NIEHS).
The source made the active and inactive calls. The calls were made as follows: active = hit-call score of the fitted dose curve at least 0.9, where 1 is the maximum; inactive = score below 0.9.

The compounds below were run on Lipoprotein lipase (LPL), LPL (gene 4023) (assay: LTEA_HepaRG_LPL: Life Technologies and Expression Analysis (LTEA) Assay for Lipoprotein lipase (LPL) using HepaRG (AID 2283515)). Details: mRNA level, 48 h; actives raise or lower the signal.
Description: LTEA_HepaRG is a cell based, multiplexed-readout assay that uses HepaRG, a human liver cell line, with measurements taken at 48 hours after chemical dosing on a 96-well plate.LTEA_HepaRG_LPL is one of 102 assay component(s) measured in the LTEA HepaRG cell culture assay. It is a marker of Steatosis.Data from the assay component LTEA_HepaRG_LPL was analyzed into 1 endpoint. This assay endpoint, LTEA_HepaRG_LPL, was analyzed with bidirectional fitting relative to DMSO as the negative control and baseline of activity. Using a type of inducible reporter, measures of mRNA induction for gain or loss-of-signal activity can be used to understand regulation of transcription factor activity. To generalize the intended target to other relatable targets, this assay endpoint is annotated to the esterase intended target family, where the subfamily is lipase.
A total of 1060 chemcials from the ToxCast library were tested in eight-point concentration-response experiments. Cell culture and cytotoxicity assays were conducted at Thermo Fisher Scientific's Custom Services facility (Madison, WI). A single lot of human HepaRG cells (Thermo Fisher Scientific, Frederick, MD) was used for the cell culture experiments. 96-well format collagen type I coated plates of human HepaRG cells were prepared using established methods. Briefly, cryopreserved HepaRG cells were thawed, plated at a density of approximately 100,000 cells/well in HepaRG Thaw, Plate, and General Purpose media (HPRG770, Thermo Fisher Scientific), and incubated for 48 hours. 0.5% DMSO was selected as vehicle control to balance the requisite need of DMSO in HepaRG cultures to maintain differentiation (for example, baseline metabolism, proportions of hepatocytes vs. cholangiocytes), while enabling further hepatic receptor pathway activation (for example, PXR and CAR) in response to chemical exposure. 48 hours after plating, the culture medium was replaced with HepaRG Serum-Free Incudtion Media. Cells were exposed to each test chemical in duplicate and maintained in CO2 incubators for another 48 hours. Chemical plates were thawed to room temperature and 200x concentrations of treatment groups were prepared. 8-point conentration-reponse curves were made with the highest exposure at 100 uM, followed by half-log dilutions, all in 0.5% DMSO. Each test plate contained variouse controls, induction positive controls (1mM phenobarbital), cytotoxicity positive controls ([…] aflatoxin B1), vehicle controls (0.5% DMSO), and total lysis controls (0.5% DMSO). Cell morphology images were taken using an Essen IncuCyte FLR automated microscope, with six 96-well plates imaged in about 24 minutes. Images were captured and exported and JPEG files. Spent culture media was transfered to black-well plates for the LDH assay, and remaining media was sorted at -80 C for later use. Cells were treated with RLT buffer and frozen until shipped for gene expression analysis. Total RNA was isolated from the cell suspension in 75 uL of Buffer RLT (Qiagen, Germantown, MD 20874) by Quintiles/Expression Analysis (Durham, NC) using a custom isolation procedure. Total RNA from each plate well was transferred to a preamplification plate. Fluidigm's 96.96 Dynamic ArrayTM (Fluidigm, Amsterdam, the Netherlands) technology was used for gene expression analyses by quantitative reverse transcription polymerase chain reaction (qRT-PCR, performed by Quintiles/Expression Analysis, Durham, NC)89. Standard TaqManTM Assays (Applied Biosystems/ThermoFisher Scientific, Foster City, CA) were used to assess the expression of 93 genes selected based on their selectivity and sensitivity to important hepatic receptors known to be modulated by environmental chemicals; importance in human hepatocyte functionality; and hepatotoxicity. […]

SMILES	outcome	AC50
OCCOCCOCCO	inactive	
COc1cc2c(c(OC)c1OC)-c1ccc(OC)c(=O)cc1[C@@H](NC(C)=O)CC2		0.096 µM (active)
COCc1nnc(-c2ccc[n+]([O-])c2)n1-c1c(Cl)c(Cl)cc2[nH]c(=O)c(=O)[nH]c12	inactive	
CCCCCCOC(=O)CC(CC(=O)OCCCCCC)(OC(=O)CCC)C(=O)OCCCCCC	inactive	
Cc1nccn1-c1ccc(Sc2cccc(C3(C(N)=O)CCOCC3)c2)cc1		0.913 µM (active)
Cn1c(=O)c2[nH]cnc2n(C)c1=O	inactive	
c1ccc2ncccc2c1	inactive	
CCCCOC(=O)c1ccccc1	inactive	
C=CN1CCCC1=O	inactive	
O=S(=O)(O)c1ccc(N=Nc2c(O)ccc3cc(S(=O)(=O)O)ccc23)cc1	inactive	
NC(N)=O	inactive	
NC(=O)NN=Cc1ccc([N+](=O)[O-])o1	inactive	
OCc1ccccc1	inactive	
O=C(O)c1ccc2c(c1)nc(C(=O)NC1CCN(C3CC3)CC1)n2Cc1cc(-c2ccc(Cl)s2)on1	inactive	
CCCCCOC(C)=O	inactive	
NC(=O)N(O)[C@@H]1COc2cc(OCc3ccccc3)ccc21	inactive	
OC(Cn1cncn1)(Cn1cncn1)c1ccc(F)cc1F	inactive	
C[C@@H](Oc1ccc(CNC(=O)c2cccnc2Oc2ccc3c(c2)OCO3)c(F)c1)C(=O)O	inactive	
c1ccc2c(c1)-c1cccc3c1c-2cc1ccccc13		5.49 µM (active)
CC(C)CC(C)O (stereo not given)	inactive	

SMILES	outcome	AC50
CCCc1ccccc1	inactive	
O=C(O)c1cccc(C[C@@H]2COc3ccc(OCc4nc5cc(F)ccc5s4)cc3[C@@H]2O)c1	inactive	
NC(=O)N1c2ccccc2C=Cc2ccccc21	inactive	
C=CCc1cc(S(=O)(=O)c2ccc(O)c(CC=C)c2)ccc1O		93.4 µM (active)
CC(C)c1nnc2ccc(-c3ocnc3-c3cc(F)ccc3F)cn12	inactive	
OCCNCCO	inactive	
CCCCC(CC)C(=O)OCCOCCOCCOC(=O)C(CC)CCCC (stereo not given)	inactive	
CNC(C)=O	inactive	
c1ccc2cc3ccccc3cc2c1	inactive	
CCOc1ccc2[nH]cc(C(=O)NCc3ccccc3)c(=O)c2n1	inactive	
CC(C)CCCCCCOC(=O)C1CCCCC1C(=O)OCCCCCCC(C)C (stereo not given)		9.92 µM (active)
CCCC(CCC)C(=O)O	inactive	
CCCCCCCCN(C)C	inactive	
O=C(O)[C@H](O)[C@@H](O)C(=O)O	inactive	
OC[C@H]1O[C@@H]2O[C@H]3[C@H](O)[C@@H](O)[C@@H](O[C@H]4[C@H](O)[C@@H](O)[C@@H](O[C@H]5[C@H](O)[C@@H](O)[C@@H](O[C@H]6[C@H](O)[C@@H](O)[C@@H](O[C@H]7[C@H](O)[C@@H](O)[C@@H](O[C@H]1[C@H](O)[C@H]2O)O[C@@H]7CO)O[C@@H]6CO)O[C@@H]5CO)O[C@@H]4CO)O[C@@H]3CO	inactive	
CCc1ccc(O)c(C(C)(C)C)c1	inactive	
OCC(CO)(CO)CO	inactive	
CCOC(N)=O	inactive	
Cc1ccc(S(=O)(=O)NC(=O)NN2CCCCCC2)cc1	inactive	
O=S1(=O)CCCO1	inactive	
